ST2 IL33 inh: blocks human ST2 binding to IL-33; AID 1259354; inhibition, % for hits at 17 µM; 78,000 tested, 2.3% active; Q01638; AlphaLISA ST2-Fc/biotin-IL-33 interaction, 1 h; in the data active = inhibition above about 30%
Target sequence (Q01638 whole entry, looked up): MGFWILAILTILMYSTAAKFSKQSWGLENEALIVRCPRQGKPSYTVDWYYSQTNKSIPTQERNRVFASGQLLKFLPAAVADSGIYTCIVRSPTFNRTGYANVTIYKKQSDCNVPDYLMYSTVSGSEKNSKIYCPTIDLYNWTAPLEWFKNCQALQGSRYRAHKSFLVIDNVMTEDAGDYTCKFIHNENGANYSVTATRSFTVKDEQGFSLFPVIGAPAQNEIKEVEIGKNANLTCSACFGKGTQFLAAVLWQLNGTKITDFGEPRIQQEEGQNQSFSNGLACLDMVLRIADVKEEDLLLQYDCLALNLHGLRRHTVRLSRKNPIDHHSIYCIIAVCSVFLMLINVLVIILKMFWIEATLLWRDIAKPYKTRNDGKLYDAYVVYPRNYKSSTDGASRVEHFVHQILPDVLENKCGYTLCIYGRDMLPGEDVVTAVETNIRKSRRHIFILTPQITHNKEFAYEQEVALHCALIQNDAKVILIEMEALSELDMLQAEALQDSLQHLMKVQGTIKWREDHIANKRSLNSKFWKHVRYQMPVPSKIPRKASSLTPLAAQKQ
Hits are given with their value; - = inactive. Only a selection was taken, and hits are over-represented in it overall.

SMILES | ST2 IL33 inh
COC(=O)c1ccc(C(=O)Nc2nc3ccc4sc(C)nc4c3s2)cc1 | 36%
Cc1ccc(-n2c(SCC(=O)Nc3cccc(C(F)(F)F)c3)nc3c(c2=O)SCC3)cc1 | -
OC(c1ccccc1)c1ccc(Br)cc1 (stereo not drawn) | -
O=C(O)c1ccc(O)c(C=Nc2cccc(-c3nc4ccccc4o3)c2)c1 | -
N#Cc1c(N)n(-c2ccc(Br)cc2)c2nc3ccccc3nc12 | -
COc1ccc(Br)cc1C1C(C#N)=C(N)Oc2c1c(C)nn2-c1ccccc1 (stereo not drawn) | -
CCOC(=O)C(CC)Sc1nc2c(c(=O)n1-c1ccccc1)SCC2 (stereo not drawn) | -
NS(=O)(=O)c1ccc(NC(=O)C2CCN(C(=O)Cc3ccccc3)CC2)cc1 | -
CCc1cccc(-n2c(-c3ccco3)nc3c(cnn3-c3ccc(F)cc3)c2=O)c1 | -
N#C/C(=C\c1ccc(-c2ccccc2)o1)C(=O)Nc1cccc2ncccc12 | 40%
Cc1ccccc1OCC(O)Cn1c(N2CCN(C)CC2)nc2c1c(=O)n(C)c(=O)n2C (stereo not drawn) | -
Cc1nc(S(=O)(=O)c2ccccc2)c(N(C)C)o1 | -
COc1ccc(N2C(=O)C(N3C(=O)c4ccc([N+](=O)[O-])cc4C3=O)C2c2ccc(F)cc2)cc1 (stereo not drawn) | -
O=c1oc2ccccc2cc1-c1csc(Nc2ncccn2)n1 | 34.0%
COc1ccc2cc(C3CN(S(=O)(=O)C4CC4)CCO3)ccc2c1 (stereo not drawn) | -
COc1ccc(-c2nc(S(=O)(=O)c3ccc(Cl)cc3)c(NCc3ccco3)o2)cc1 | -
Cc1nc(-c2c(C)[nH]c3ccccc23)cs1 | 36%
COC(=O)CCN1CCOC(Cc2cccc3ccccc23)C1 (stereo not drawn) | -
O=C(c1ccco1)N1CCN(Cc2cccn2-c2ncccn2)CC1 | -
N#CSC(C#N)Cc1cccc([N+](=O)[O-])c1 (stereo not drawn) | 37.0%
O=c1oc2cc([N+](=O)[O-])ccc2nc1C=C(O)c1ccco1 | -
Cc1ccc(C(=O)N[C@@H]2C=C(C(=O)NCCC(N)=O)C[C@@H](O)[C@@H]2O)cc1 | -
CC(C)C(=O)N1C2=C(C(=O)c3ccccc32)C(c2ccc(Cl)cc2)c2c1n(C)c(=O)n(C)c2=O (stereo not drawn) | -
O=c1c(CN2CCc3ccccc3C2)coc2ccccc12 | -
O=C(O)c1ccncc1-c1nc2ccccc2s1 | -
SMILES | ST2 IL33 inh
CCCN(CCC)C(=O)[C@H]1C(C(=O)O)[C@H]2C=C[C@@H]1C2 (stereo partly drawn) | -
O=[N+]([O-])c1ccc(C2CNC(c3ccccc3)O2)cc1 (stereo not drawn) | -
CCCCN1C(=O)/C(=c2\sc3nc(-c4ccc(OC)cc4)nn3c2=O)c2ccccc21 | -
COc1cc(/C=C2\SC(N)=NC2=O)cc(Br)c1O | -
COC(=O)c1c[nH]n2c(=O)c(Cc3ccccc3C)c(C)nc12 | 53%
Cc1ccc(SC2=C(N3CCOCC3)C(=O)N(c3cc(C)cc(C)c3)C2=O)cc1 | 43%
Cc1cc(N2CCOCC2)nc2ccc(NC(=O)CCC(=O)NC(C)C)cc12 | -
COc1ccccc1NC(=O)C(C(C)C)N1C(=O)c2ccccc2C1=O (stereo not drawn) | -
O=c1c2ccccc2nc(/C=C/c2ccccc2)n1Cc1ccccc1 | -
CC(C)c1ccc2c(c1)CCC1[C@](C)(C(=O)O)CCC[C@]21C (stereo partly drawn) | -
O=C1NC[C@@H](CCC(=O)N2CCOCC2)N2C[C@@H](NC(=S)NCc3ccco3)C[C@@H]12 | -
CCOc1cccc(/C=C/c2ccc3cccc(O)c3n2)c1OC | 54%
Cc1ccc(-n2c(SCC(=O)Nc3cccc(Cl)c3)nc3c(c2=O)SCC3)cc1 | 31%
COc1ccc(S(=O)(=O)N2CCN(c3cc(-c4ccc(C)cc4)ncn3)CC2)cc1Cl | -
CC(C)CN(CC(C)C)S(=O)(=O)c1ccc(C(=O)Nc2nnc(-c3ccc(F)cc3)o2)cc1 | -
COc1ccc(-c2nnc(N)o2)cc1 | -
O=[N+]([O-])c1ccc(N2CCN(S(=O)(=O)c3ccc(Cl)cc3)CC2)cc1 | 35%
O=C(Cn1cnc2ccccc2c1=O)Nc1ccc(C(=O)O)cc1 | -
Cc1cccc(-n2ncc3c(Nc4ccc(F)cc4)ncnc32)c1 | -
O=C1NC(=O)/C(=C\c2ccccc2OCc2ccccc2)S1 | -
O=C(c1cccc(Br)c1)N1CCOCC1 | -
Cc1ccnc(Nc2nc(-c3ccccc3)cs2)c1 | -
Cc1cccc(N2C(=O)CC(N3CCOCC3)C2=O)c1 (stereo not drawn) | -
CCN1CCN(CC(=O)N2CCCc3c2c(=O)oc2ccc(OCc4ccccc4)cc32)CC1 | 30%
O=C(CC1CCCCC1)Nc1cccnc1 | -
SMILES | ST2 IL33 inh
O=C(CN1C(=O)/C(=C\c2ccc(Cl)cc2)Sc2ccccc21)NCCN1CCCC1 | 33%
CC(Cc1c[nH]c2ccccc12)NC(N)=O (stereo not drawn) | -
Cn1c(=O)c2nc3ccc(N)cc3nc2n(C)c1=O | -
COCCN(CCOC)CC[C@@H]1CC[C@H](O)[C@@H](C(=O)Nc2ccccc2)O1 | 38%
Cc1ccc(C(NC(=O)CN2C(=O)c3ccccc3C2=O)c2ccccc2)cc1 (stereo not drawn) | -
O=C(CCCn1nnnc1CN1CCc2ccccc2C1)N1CC2CCC1C2 (stereo not drawn) | -
N#C/C(=C\c1ccco1)c1nc(-c2ccc(Br)cc2)cs1 | 32%
O=C(Nc1cccc(C(F)(F)F)c1)N[C@H]1[C@H](O)[C@@H](N2CCCCC2)[C@@H]2OC[C@H]1O2 | -
CCC(C)NC(=O)c1ccc2c(c1)N(Cc1ccc(F)cc1Cl)C(=O)CS2 (stereo not drawn) | -
COC(=O)c1c[nH]n2c(=O)c(Cc3ccc(C)cc3)c(C)nc12 | -
COc1ccc(/C=C2/SC(N3CCN(C)CC3)=NC2=O)cc1OC | -
Cn1cc(CN(Cc2ccncc2)C[C@@H]2CCC(=O)N2)c(-c2cccc(Cl)c2)n1 | -
O=C1C[C@H]2CC[C@@H](CN1)N2C(=O)Cc1ccc(NC(=O)C2CC2)cc1 | 43%
NCC1Cc2cc(-c3cnccn3)cc(Cl)c2O1 (stereo not drawn) | -
O=C(Nc1cccc(Cl)c1Cl)c1cnc2n(c1=O)CCS2 | -
O=C(O)c1[nH]c2ccccc2c1CC(=O)N1CCC(Cc2ccccc2)CC1 | -
CSc1nc2c(c(=O)[nH]1)C(c1cccc(F)c1)C1=C(CC(C)(C)CC1=O)N2 (stereo not drawn) | -
CCSc1nnc(-c2ccc(C)c(S(=O)(=O)N(C)C)c2)c2ccccc12 | -
COc1ccc(-c2cc(C(F)(F)F)nc(NCC3CCCO3)n2)cc1 (stereo not drawn) | -
O=C(CCS(=O)(=O)c1cccs1)Nc1ccc(C(=O)NCc2ccc3c(c2)OCO3)cc1 | -
c1ccc(CN2CCC(N3CCN(c4nc(-c5ccccc5)nc5c4CCC5)CC3)C2)cc1 (stereo not drawn) | -
COc1ccc(NC(=O)CCCn2nc([N+](=O)[O-])c(Cl)c2C)cc1 | -
CN1CCC2(CCN(C(=O)CCN3CCCCCCC3)CC2)C1 | -
COc1ccc(N=Cc2c(Nc3ccccc3)nc3c(C)cccn3c2=O)cc1 | -
COc1ccc(/C=C2/C(=O)N=C(N)N2C)cc1OC | -
COC(=O)c1c[nH]n2c(=O)c(Cc3ccccc3F)c(C)nc12 | -
CC(=O)c1cccc(OCc2cc(C(=O)N(C)C(C)c3ccncn3)no2)c1 (stereo not drawn) | -
